Screen size: about 5,500 compounds; about 2,000 (36%) were called active. About 18% were inconclusive and are not listed. This is one part of the list. A number with no mark means an inactive call. Rule as the data show it: active = normalized growth mostly below about 0.91 (no sharp cut-off); inconclusive = no clear call, values can overlap the other calls; inactive = mostly above about 0.92.
Experiment: chemical genetic growth profiling, strain panel (AID 1159580);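 also: tested at 20 µM; growth read once vehicle control cultures reached saturation at 30 °C; 1 = growth at the plate median or of vehicle wells; lower values mean less growth of the strain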
Details: growth OD
[1] = S. cerevisiae deletion strains, locus YAL013W, strain DEP1, hits give low values
[2] = S. cerevisiae deletion strains, locus YBR229C, strain ROT2, hits give low values
[3] = S. cerevisiae deletion strains, locus YCL061C, strain MRC1, hits give low values
[4] = S. cerevisiae deletion strains, locus YDL101C, strain DUN1, hits give low values
[5] = S. cerevisiae deletion strains, locus YDL134C, strain PPH21, hits give low values
[6] = S. cerevisiae deletion strains, locus YDR150W, strain NUM1, hits give low values
[7] = S. cerevisiae deletion strains, locus YEL061C, strain CIN8, hits give low values
[8] = S. cerevisiae deletion strains, locus YGR078C, strain PAC10, hits give low values
[9] = S. cerevisiae deletion strains, locus YHR030C, strain SLT2, hits give low values
[10] = S. cerevisiae deletion strains, locus YHR087W, strain rtc3, hits give low values
[11] = S. cerevisiae deletion strains, locus YJR043C, strain POL32, hits give low values
[12] = S. cerevisiae deletion strains, locus YJR075W, strain HOC1, hits give low values
[13] = S. cerevisiae deletion strains, locus YKL190W, strain CNB1, hits give low values
[14] = S. cerevisiae deletion strains, locus YLR039C, strain RIC1, hits give low values
[15] = S. cerevisiae deletion strains, locus YLR058C, strain SHM2 (second series), hits give low values
[16] = S. cerevisiae deletion strains, locus YLR085C, strain ARP6, hits give low values
[17] = S. cerevisiae deletion strains, locus YLR262C, strain YPT6, hits give low values
[18] = S. cerevisiae deletion strains, locus YML094W, strain GIM5, hits give low values
[19] = S. cerevisiae deletion strains, locus YMR219W, strain ESC1, hits give low values
[20] = S. cerevisiae deletion strains, locus YMR263W, strain SAP30, hits give low values
[21] = S. cerevisiae deletion strains, locus YNL153C, strain GIM3, hits give low values
[22] = S. cerevisiae deletion strains, locus YNL298W, strain CLA4 (second series), hits give low values
[23] = S. cerevisiae deletion strains, locus YNL322C, strain KRE1, hits give low values
[24] = S. cerevisiae deletion strains, locus YNR030W, strain Alg12, hits give low values
[25] = S. cerevisiae deletion strains, locus YPL055C, strain LGE1, hits give low values
[26] = S. cerevisiae deletion strains, locus YPL241C, strain CIN2, hits give low values
[27] = S. cerevisiae deletion strains, locus YPR135W, strain CTF4, hits give low values
[28] = S. cerevisiae strains, strain wild type, hits give low values
[29] = S. cerevisiae deletion strains, locus YJL187C, strain SWE1, hits give low values

**Q.** For `O=C(O)CC(CC(=O)Nc1ccc(I)cc1F)c1ccc(C(F)(F)F)cc1` (stereo not given), which normalized growth [1] is on record?
**A.** 0.99

**Q.** And the normalized growth [2]?
**A.** 0.99

**Q.** And the normalized growth [3]?
**A.** 0.978

**Q.** And the normalized growth [4]?
**A.** 0.985

**Q.** What about the normalized growth [5] of the same compound?
**A.** 0.981

**Q.** What about the normalized growth [6] of the same compound?
**A.** 0.972

**Q.** And the normalized growth [7]?
**A.** 1

**Q.** What about the normalized growth [8] of the same compound?
**A.** 1

**Q.** What about the normalized growth [9] of the same compound?
**A.** 1

**Q.** What about the normalized growth [10] of the same compound?
**A.** 0.981

**Q.** What about the normalized growth [11] of the same compound?
**A.** 1

**Q.** And the normalized growth [12]?
**A.** 0.943

**Q.** What about the normalized growth [13] of the same compound?
**A.** 1.01

**Q.** And the normalized growth [14]?
**A.** 1.02

**Q.** What about the normalized growth [15] of the same compound?
**A.** 0.975

**Q.** And the normalized growth [16]?
**A.** 1

**Q.** What about the normalized growth [17] of the same compound?
**A.** 1.02

**Q.** What about the normalized growth [18] of the same compound?
**A.** 0.989

**Q.** What about the normalized growth [19] of the same compound?
**A.** 0.984

**Q.** What about the normalized growth [20] of the same compound?
**A.** 0.969

**Q.** And the normalized growth (S. cerevisiae deletion strains, locus YNL128W, strain TEP1, hits give low values)?
**A.** 0.995

**Q.** And the normalized growth [21]?
**A.** 1.01

**Q.** And the normalized growth [22]?
**A.** 1.05

**Q.** And the normalized growth [23]?
**A.** 0.973

**Q.** What about the normalized growth [24] of the same compound?
**A.** 0.927

**Q.** And the normalized growth [25]?
**A.** 0.968

**Q.** What about the normalized growth [26] of the same compound?
**A.** 0.986

**Q.** And the normalized growth [27]?
**A.** 1.03

**Q.** And the normalized growth [28]?
**A.** 1

**Q.** Which results are given for `O=C(NCc1nc(-c2ccc(C(F)(F)F)cc2)no1)Nc1ccc(F)cc1F`?
**A.** normalized growth [1]: 1.01; normalized growth [2]: 0.987; normalized growth [4]: 0.975; normalized growth [5]: 0.857 (active); normalized growth [6]: 1.03; normalized growth [7]: 0.996; normalized growth [8]: 0.996; normalized growth [9]: 1.07; normalized growth [10]: 0.973; normalized growth [29]: 0.997; normalized growth [11]: 1; normalized growth [12]: 0.967; normalized growth [13]: 1.01; normalized growth [14]: 0.981; normalized growth [15]: 1.01; normalized growth [16]: 1.04; normalized growth [17]: 1.02; normalized growth [18]: 0.968; normalized growth [19]: 1; normalized growth (S. cerevisiae deletion strains, locus YMR307W, strain GAS1, hits give low values): 0.894; normalized growth [21]: 0.987; normalized growth [22]: 1.03; normalized growth [23]: 1.02; normalized growth [24]: 0.988; normalized growth [25]: 0.846; normalized growth [26]: 0.966; normalized growth [27]: 1.01; normalized growth [28]: 1.02

**Q.** Which normalized growth [1] does the source give for `FC(F)(F)c1cc(-n2c(CCc3nc(-c4ccc(Cl)cc4)no3)n[nH]c2=S)cc(C(F)(F)F)c1` here?
**A.** 0.996

**Q.** And the normalized growth [2]?
**A.** 0.991

**Q.** What about the normalized growth [3] of the same compound?
**A.** 0.985

**Q.** And the normalized growth [4]?
**A.** 0.946

**Q.** And the normalized growth [6]?
**A.** 0.867

**Q.** And the normalized growth [7]?
**A.** 1.04

**Q.** What about the normalized growth [8] of the same compound?
**A.** 0.963

**Q.** And the normalized growth (S. cerevisiae deletion strains, locus YGR229C, strain SMI1, hits give low values)?
**A.** 0.991

**Q.** What about the normalized growth [9] of the same compound?
**A.** 0.993

**Q.** What about the normalized growth [10] of the same compound?
**A.** 1.03

**Q.** And the normalized growth [29]?
**A.** 1.01

**Q.** And the normalized growth [11]?
**A.** 0.978

**Q.** And the normalized growth [12]?
**A.** 0.978

**Q.** What about the normalized growth [14] of the same compound?
**A.** 1.05

**Q.** What about the normalized growth [15] of the same compound?
**A.** 1.01

**Q.** What about the normalized growth [16] of the same compound?
**A.** 0.97

**Q.** And the normalized growth [17]?
**A.** 1.02

**Q.** What about the normalized growth [18] of the same compound?
**A.** 1.03

**Q.** And the normalized growth [19]?
**A.** 0.994

**Q.** And the normalized growth [20]?
**A.** 0.957

**Q.** What about the normalized growth [21] of the same compound?
**A.** 0.95

**Q.** What about the normalized growth [22] of the same compound?
**A.** 0.981

**Q.** What about the normalized growth [23] of the same compound?
**A.** 0.989

**Q.** And the normalized growth [24]?
**A.** 0.975

**Q.** And the normalized growth (S. cerevisiae deletion strains, locus YOL006C, strain TOP1, hits give low values)?
**A.** 0.994

**Q.** And the normalized growth [25]?
**A.** 0.994

**Q.** And the normalized growth [26]?
**A.** 0.965

**Q.** What about the normalized growth [27] of the same compound?
**A.** 0.879
